Only some compounds are listed: those with a hit (about 6.2% of all), similar ones and a draw of the others.
Marburg entry inh: Marburg virus entry inhibition | Potency, µM (series often up to 37.8 µM), usual class: inhibitors | Marburg virus pseudotyped entry inhibition, cell reporter | AID 540276 | 300,000 tested, 1.8% active; calls by dose curve; tested in HEK293 cells
FMDV antiviral: blocks foot and mouth disease virus; Potency, µM (series often up to 57.9 µM), usual class: inhibitors; FMDV antiviral cell-based qHTS; AID 1159524; 410,000 tested, 1.2% active; calls by dose curve; tested in HEK293T cells; note: read-out not given here; nearly all actives have a fitted effect of over 45% in size
Lassa entry inh: blocks Lassa virus binding to or entry into cells. Lassa virus pseudotype entry inhibition, cell reporter. Potency, µM (titrated, usually from 37.9 µM), actives largely listed as inhibitors. 300,000 tested, 1.2% active. AID 540256; calls by dose curve; tested in HEK293 cells; note: nearly all actives have a fitted effect of over 50% in size
HCMV antiviral: human cytomegalovirus inhibition | HFF cells, HCMV-luciferase reporter, 72 h; stronger effect = lower value | activity change, negative = inhibition, % at 57.5 µM | 410,000 tested, 4.5% active; in the data active = activity change below about -60%; inconclusive = no clear call, values can overlap the other calls; inactive = above about -39%
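Human foreskin fibroblasts infected with luciferase-reporter HCMV at MOI 1 PFU/cell, compounds at two doses. Luciferase measured 72 h post infection; normalized to buffer-only basal and Salinomycin (10uM) controls.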
Numbers stand for hits; n = inactive; u = inconclusive; x = no result shown; ! = not confirmed by another sample.

SMILES	Marburg entry inh	FMDV antiviral	Lassa entry inh	HCMV antiviral
CCN(CC)CCSc1nnc2c3cc(C)ccc3n(Cc3ccccc3)c2n1	u	n	u	-85
CC(=NNC(=S)N1CC2CCC(CC2)C1)c1ccncn1	u	n	0.32µM	-98
COc1ccc(CNC(=O)c2cc3cc(OC)ccc3oc2=O)cc1	u	n	u	-104!
N#C/C(=C(/O)c1ccc([N+](=O)[O-])cc1)c1nnc2n1CCCCC2	n	n	n	n
O=C(CCC(=O)N1CCN(c2ccc(O)cc2)CC1)c1cccs1	x	n	x	u
COc1cccc(C(=O)NC(c2ccc(Cl)cc2)c2cc(Cl)c3cccnc3c2O)c1 (stereo unspecified)	x	n	u	u
COc1ccccc1CN1CCC(CNC(=O)c2cnn(-c3ccc(Cl)cc3)c2C2CCN(C(=O)OC(C)(C)C)CC2)CC1	x	n	u	-107.5
O=C(NCC1Cc2cc(-c3cncnc3)cc(Cl)c2O1)c1cccc(Cn2cccn2)c1 (stereo unspecified)	x	n	x	x
COc1ccc(CNCCC(c2ccc(OC(C)C)cc2)c2ccccc2OC)cc1OC (stereo unspecified)	u	u	u	-98
Cn1c(=O)c2c(nc(NCc3ccco3)n2C/C=C/c2ccccc2)n(C)c1=O	12.6µM	14.1µM	10µM	-95.6
CCCN1C(=O)C[C@H](S(=O)(=O)c2ccccc2)[C@H]1c1ccccc1	x	x	x	n
CCc1ccc(CNC(=O)c2ccc(CS(=O)(=O)Cc3ccccc3C)o2)cc1	x	u	n	n
COc1ccccc1C(c1nnnn1C(C)(C)C)N1CCN(Cc2ccncc2)CC1 (stereo unspecified)	u	n	n	n
O=C1OCCC1Sc1nnc(-c2ccc(Cl)cc2Cl)o1 (stereo unspecified)	5µM	u	u	n
Cc1nc2c(c(C)c1CCC(=O)N1CCN(c3ccccc3)CC1)c(=O)n(C)c(=O)n2C	n	u	n	n
CCOc1ccc(C(=O)OCC(=O)Nc2cc(S(=O)(=O)N3CCOCC3)ccc2N2CCOCC2)cc1	x	n	x	n
COc1cccc(NC(=O)CC(=O)Nc2ccc3nc4n(c(=O)c3c2)CCCCC4)c1	n	n	n	-72
CC1CC(C)CN(CCCNC(=O)CCC(=O)N2CCOc3ccccc32)C1 (stereo unspecified)	x	n	x	-64.6
Cc1cc(N2CCN(c3nc4ccccc4s3)CC2)n2ncnc2n1	u	11µM	u	-102
COc1cc2c(c(OC)c1OC)-c1ccc(O)c(=O)cc1[C@@H](NC(C)=O)CC2	x	n	x	n
Cc1cc(Cl)ccc1NC(=S)Nc1ccccn1	n	n	n	n
C[C@@H]1CN(C(=O)OC(C)(C)C)CCN1c1ccc(N2CC[C@@H](O)C2)c(C#N)c1	x	x	x	n
CC(=O)Nc1ccc(OCC(O)Cn2c3ccccc3c3ccccc32)c(C)c1 (stereo unspecified)	n	22.4µM	u	-60.7
O=c1n(Cc2ccccc2)c(O)c2n1Cc1ccccc1N=C2c1ccc(C(F)(F)F)cc1	x	n	x	n
c1ccc(-c2cc3c(Nc4ccc5c(c4)OCCO5)nccc3[nH]2)cc1	x	x	x	n
SMILES	Marburg entry inh	FMDV antiviral	Lassa entry inh	HCMV antiviral
Cc1cc(OCCOCCNCc2ccccc2)ccc1C(C)C	x	n	x	n
Cc1cc(C)c(NC(=O)Nc2sc3nc4n(c(=O)c3c2C)CCC(C)CC4)c(C)c1 (stereo unspecified)	n	n	x	n
COc1ccccc1CNC(=O)CCn1c(=O)c2ccccc2n(CC(=O)Nc2ccc(C)cc2Cl)c1=O	n	n	n	n
Cc1ccc(Nc2cc(C)nc3nc(C)nn23)c(C)c1	n	0.71µM	n	n
CCc1ccc(NC(=O)C(CC)Sc2nc3cc4c(cc3c(=O)n2Cc2ccco2)OCO4)cc1 (stereo unspecified)	u	n	u	u
O=C(Oc1ccccc1)N1CCC2(CCCN(c3ccc(-c4ccccc4)cc3)C2)CC1	x	n	x	x
Cn1cnc([N+](=O)[O-])c1Sc1nnc(-c2ccccc2)c(-c2ccccc2)n1	x	x	x	n
Cc1cccc(Nc2nc(NCc3ccco3)nc(N3CCOCC3)n2)c1	2.31µM	n	u	n
CC(C)C[C@H](NC(=O)c1nc[nH]c1C(=O)N1CCN(C(=O)OC(C)(C)C)CC1)C(=O)OC(C)(C)C	x	n	x	-96
CCOc1ccc(-c2c(C)nn3c(C)c(C(=O)Nc4cc(C)cc(C)c4)cnc23)cc1OCC	x	u	n	n
Cc1cccc(-c2nc3c(cnn3-c3ccccc3)c(=O)n2-c2ccc(Cl)cc2)c1	x	n	n	n
CCc1cc(-c2cnnn2CCc2c[nH]c3ccccc23)ccc1-c1cn(CC(C)C)nn1	x	n	7.91µM	n
COc1ccc(C)cc1Nc1n[n+](-c2ccccc2)c(-c2c(OC)ccc3ccccc23)s1	x	u	x	-100.9
Brc1ccc(-c2csc(/N=C/N3CCOCC3)n2)cc1	u	n	u	n
Cc1cc(N2CCN(c3cccc(C(F)(F)F)c3)CC2)n2ncnc2n1	n	n	n	n
COc1cccc(/C=N/Nc2ncccc2[N+](=O)[O-])c1OC	1.6µM	7.1µM	u	n
CCOc1ccc(C(=O)Nc2cc(-c3nc4cc(OC)ccc4o3)ccc2C)cc1[N+](=O)[O-]	u	n	n	n
Cc1ccc2cc(CN(Cc3ccc(F)cc3)Cc3nnnn3C3CCCC3)c(=O)[nH]c2c1	14.6µM!	x	n	n
COc1cccc(/C=C2/Sc3ccc(C(=O)NCCN4CCCCCC4)cc3NC2=O)c1	x	n	x	-69.9
CCOC(=O)c1ccccc1NC(=O)Cn1ccn2nc(-c3ccc(OCC)cc3)cc2c1=O	x	n	u	n
Cc1ccc(Cc2c(C)nc3c(-c4ccccc4)c(C)[nH]n3c2=O)cc1	u	u	n	-72.8
Cc1nc2c(-c3ccccc3)cnn2c(N)c1-c1ccccc1	u	u	u	-91
CN(C)c1ccc(-c2noc(-c3ccccc3O)n2)cc1	u	n	5.8µM	n
COC(=O)c1c(C)oc2ccc(NS(=O)(=O)c3cc(OC)ccc3OC)cc12	u	u	u	-61.6
N#Cc1ccc(C(=O)Nc2ccc3c(c2)N(C2CCCC2)C(=O)c2ccccc2S3)cc1	x	n	u	n
SMILES	Marburg entry inh	FMDV antiviral	Lassa entry inh	HCMV antiviral
COc1ccc(Cl)cc1NC(=O)c1c(NCc2ccc(C)o2)sc2c1CCC(C)C2 (stereo unspecified)	x	n	n	n
Cc1cc(C(=O)COc2cccnc2[N+](=O)[O-])c(C)n1Cc1cccs1	u	7.9µM	u	n
O=C(NCC1(N2CCOCC2)CCCC1)c1cnn(-c2ncc3c(n2)-c2ccccc2CC3)c1C1CC1	x	n	x	x
O=C(Oc1c(CN2CCOCC2)cc(Cl)c2cccnc12)c1ccccc1Br	x	n	x	-67.2
CCOc1ccc(N(CC)C(=O)COc2cc(=O)n(C)c3ccccc23)cc1	x	n	x	-103
COc1ccc(N2Cc3cccc(C(=O)Nc4cccc(F)c4)c3C2=O)cc1	n	n	u	n
O=C(Nc1ccc2nc(SCC(=O)N3CCc4ccccc43)sc2c1)c1ccc(F)cc1	n	n	n	-63
CCCCNC(=O)C1c2ccccc2OCC(=O)N1CCc1ccccc1 (stereo unspecified)	x	n	x	n
Cc1onc(C(=O)N2CCN(c3ccccc3)CC2)c1[N+](=O)[O-]	x	n	x	u
COc1cc(-c2cc(C(=O)Nc3ccc(O)cc3)c3ccccc3n2)cc(OC)c1OC	x	u	x	n
COC(=O)C1=NNC(C(=O)c2ccco2)C1c1ccc(OC)cc1 (stereo unspecified)	x	n	x	-64
Cc1ccc(S(=O)(=O)/N=C2\C=C(Nc3cccc(C(=O)O)c3)C(=O)c3ccccc32)c(C)c1	u	u	u	-73
CC(C)(C)CC(=O)Nc1ccccc1N1CCN(c2ccccc2)CC1	u	n	u	n
CCn1c2ccccc2c2cc(/C=N/NC(=O)c3cc(O)cc(O)c3)ccc21	u	u	u	n
Cc1ccc(NC(=O)c2ccc3c(c2)OCCO3)nc1	u	15.8µM	u	n
CCCCN1CC(c2nc3ccccc3n2CCCCOc2ccccc2C)CC1=O (stereo unspecified)	u	n	n	-68
CC(C)(C)c1cc(C(=O)N/N=C/c2ccc(F)cc2)n(-c2ccccc2)n1	u	n	n	-74
COc1ccc(-c2nc(CSCC(=O)N3CCN(c4ccc(F)cc4)CC3)c(C)o2)cc1	u	12.6µM	n	-90.2
Nc1nc2c(ncn2[C@@H]2O[C@H](CNCC3=Cc4cc(O)ccc4OC3)[C@@H](O)[C@H]2O)c(=O)[nH]1	x	n	x	n
CC(=O)OCC(=O)[C@@]1(O)CCC2C3CCC4=CC(=O)CC[C@]4(C)C3C(O)C[C@]21C (stereo partly specified)	x	n	x	x

Screening data from PubChem BioAssay.
